The results in this text go back to PubChem BioAssay.

Calls of active or inactive are those of the source. No rule for the calls is given here.

The test can be described thus: inhibitors of Cryptococcus chitosan production, flow cytometry, Cibacron Brilliant Red staining (AID 1347148).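 Also: compound exposure lasted three days at 37 degrees C.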 The following applies: Cryptococcus neoformans chitosan, stronger effect = lower value; at 10 µM unless noted.
As to `CCCCCCCCCCCCCCC[C@H](O)[C@@H](CO)NC(=O)CCCCCCC`, the fold fluorescence is 6.03 (inactive).
In the case of `CC(/C=C/C(=O)NO)=C\[C@H](C)C(=O)c1ccc(N(C)C)cc1` it was 17.7 [at 165.4 µM] (inactive); in that of `O=C(O)CCC/C=C\C[C@@H]1C(=O)C[C@H](O)[C@H]1/C=C/[C@H](O)CCc1ccccc1`, 4.52 (inactive); in that of `O=C(NC[C@H]1CCCCN1)c1cc(OCC(F)(F)F)ccc1OCC(F)(F)F`, 6.98 [at 120.7 µM] (inactive).
Take `CCCCOc1cc(C[C@H]2CNC(=O)N2)ccc1OC`: the fold fluorescence is 8.15 [at 179.6 µM] (inactive).
Consider `CC(C)=CCC(O)C1=CC(=O)c2c(O)ccc(O)c2C1=O` (stereo not drawn), for which the fold fluorescence is 6.4 [at 173.4 µM] (inactive).
Consider `CCCCC[C@H](O)CCCC(=O)O`, for which the fold fluorescence was 4.65 [at 265.6 µM] (inactive).
Turning to `CC1(COc2ccc(C[C@@H]3SC(=O)NC3=O)cc2)CCCCC1`, the fold fluorescence is 5.39 (inactive).
Turning to `OC[C@@H]1NC[C@@H](O)[C@H](O)[C@H]1O`, the fold fluorescence was 7.48 [at 306.4 µM] (inactive).
As to `CCCCCCCCCCCCCCCCCCOC[C@@H](COP(=O)([O-])OCC[N+](C)(C)C)OC(C)=O`, the fold fluorescence was 3.94 (inactive).
As to `CCCCCCCC/C=C\CCCCCCCCOC[C@@H](COP(=O)([O-])OCC[N+](C)(C)C)OC(C)=O`, the fold fluorescence is 3.92 (inactive).
As to `O=C(O)CCC/C=C\C[C@H]1[C@H](/C=C/[C@H](O)COc2cccc(C(F)(F)F)c2)[C@@H](O)C[C@H]1O`, the fold fluorescence is 4.62 (inactive).
As to `C[C@H](N)C1CCC(C(=O)Nc2ccncc2)CC1` (stereo partly drawn), the fold fluorescence was 2.94 [at 202.1 µM] (inactive).
